GDH-TPI counter – GDH-TPI coupling enzyme inhibitors, primary screen, artefact control for M. tuberculosis FBA inhibitor project, biochemical, absorbance, full deck | GDH-TPI coupled enzyme counterscreen, NADH absorbance | inhibition, % at 4.8 µM | 1.2% of 360,000 active; in the data active = inhibition above about 30%;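 note: 0% = DMSO wells and 100% = wells lacking the enzyme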
Mtb bLac sens – beta-lactam sensitization of Mtb H37Rv, H37Rv | 0.27% of 330,000 active | inhibition, % at 25 µM | AID 434955, 2010 | M. tuberculosis H37Rv growth with meropenem, percent inhibition; call rule not given here;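 note: growth measured after seven days incubation then overnight dye step; 0% = bacteria only wells and 100% = bacteria with antibiotic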
FBA Mtb inh – Mtb FBA enzyme inhibitors, primary screen, biochemical, fluorescence, strain H37Rv; purified M. tuberculosis FBA, fluorescence read-out; AID 588726, 2011; inhibition, % at 1 µM; 2.3% of 360,000 active; Fructose-bisphosphate aldolase (Mycobacterium tuberculosis (strain ATCC 25618 / H37Rv)), …; in the data active = inhibition above about 27%;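 note: 0% = vehicle and 100% = reference inhibitor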
Target sequence (P9WQA3 whole entry, looked up): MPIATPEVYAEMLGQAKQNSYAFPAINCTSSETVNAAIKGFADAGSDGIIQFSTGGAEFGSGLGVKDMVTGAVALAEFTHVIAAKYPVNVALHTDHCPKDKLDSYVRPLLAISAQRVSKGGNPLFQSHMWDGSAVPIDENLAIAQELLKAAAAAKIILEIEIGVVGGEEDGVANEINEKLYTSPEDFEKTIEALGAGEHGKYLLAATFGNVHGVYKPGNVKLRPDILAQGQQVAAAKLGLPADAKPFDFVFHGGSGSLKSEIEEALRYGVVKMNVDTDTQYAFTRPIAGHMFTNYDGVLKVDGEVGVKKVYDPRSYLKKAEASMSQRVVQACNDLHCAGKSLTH
Rv3671c protease – Rv3671c serine protease inhibitors, primary screen, biochemical, fluorescence polarization, M. tuberculosis H37Rv. AID 2606, 2010. P9WHR9. 0.048% of 320,000 active. inhibition, % at 5.96 µM; in the data active = inhibition above about 38%;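 note: extracellular domain of Rv3671c used as enzyme; 0% = enzyme with DMSO and 100% = no enzyme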
UGM FP inh – M. tuberculosis UGM enzyme inhibitors, primary screen, biochemical, fluorescence polarization, single point. inhibition, % at 10 µM. 0.06% of 320,000 active. purified UGM, fluorescence polarization probe displacement. UDP-galactopyranose mutase (Mycobacterium tuberculosis (strain ATCC 25618 / H37Rv)), …. AID 504406, 2011; in the data active = inhibition above about 10%, passing the limit was not always enough
* = called active by the depositor; · = no result shown; + = active, no number. In the library only some 3.5% were active in any assay of this set; here they are far more common.

SMILES	GDH-TPI counter	Mtb bLac sens	FBA Mtb inh	Rv3671c protease	UGM FP inh
COc1ccc(NC(=O)C2CC(=O)N/C(=N/N=C/c3ccco3)S2)cc1 (stereo not drawn)	45.2*	-1.8	-2.2	4.2	-0.4
COc1cccc(NC(=O)CN(C)C(=O)C2=COCCO2)c1	2.8	·	4.3	·	·
COCCn1c(=N)c(C(=O)NCc2ccco2)cc2c(=O)n3ccccc3nc21	2.6	-4.3	137.8*	1.6	-0.7
O=C(N=c1ccn(-c2nc3ccccc3nc2NS(=O)(=O)c2ccc(Cl)cc2)cc1)c1cccs1	12.7	0.9	1.0	-14.0	17.2*
O=C(Nc1ccc2c(c1)OCO2)C1CC(=O)N(c2cccc(Cl)c2)C1 (stereo not drawn)	0.0	-1.7	1.9	-3.5	2.4
CCOc1ccc(NC(=O)c2ccc3[nH]c(=O)c(=O)[nH]c3c2)cc1	31.6*	2.9	2.6	-4.8	-0.4
O=C(Nc1ccsc1C(=O)O)c1ccccc1Cl	3.8	-1.4	0.3	-12.9	-0.6
O=C(c1cc2c(s1)-c1ccccc1OC2)N1CCN(c2ccccn2)CC1	13.9	3.6	16.9	-10.3	-0.1
Cc1ccc(C)c(NC(=O)Cn2c(=O)n(-c3ccc(CC(=O)NCC4CCCO4)cc3)c(=O)c3ccccc32)c1 (stereo not drawn)	·	5.0	·	3.2	0.4
CC(=O)NCCC1CCN(c2nc3nonc3nc2N(C)Cc2ccccc2)CC1	37.2*	-1.4	0.4	-2.0	0.5
COc1ccc(CCNC(=O)c2cc3c(=O)n4cccc(C)c4nc3n(Cc3ccco3)c2=N)cc1OC	11.6	7.7	10.4	-0.7	-1.6
O=[N+]([O-])c1cccc(/C=N/Nc2nccnc2Cl)c1	37.2*	-8.4	1.0	3.1	1.2
O=C(COc1ccc(/C=N/NC(=O)c2ccccc2O)cc1)Nc1ccc([N+](=O)[O-])cc1	37.8*	10.7	0.0	5.4	0.0
COC(=O)[C@H](CC(C)C)NC(=O)NCc1ccc(Cl)cc1	17.2	1.1	-1.4	6.4	0.1
Nc1c(S(=O)(=O)c2cccs2)c2nc3ccccc3nc2n1Cc1ccc2c(c1)OCO2	10.2	6.1	7.3	-104.3	-3.6
c1ccc(-c2ncc(-c3ccn[nH]3)s2)cc1	15.5	-1.0	138.6*	0.7	-0.7
CC(=O)Nc1ccc(NC(=O)COc2cc(C)cc3oc(=O)cc(C)c23)cc1	3.1	1.2	2.0	2.5	-0.5
CCN(CC)c1ccc(C2=NNC(=O)CC2C)cc1[N+](=O)[O-] (stereo not drawn)	31.0*	4.2	-6.2	-2.1	0.6
CCOC(=O)c1cc(-c2cccs2)nc2c1c(C)nn2-c1ccccn1	36.6*	95.9	22.8	-2.8	-1.8
O=c1[nH]cc(S(=O)(=O)N2CCCc3ccccc32)c(=O)[nH]1	4.2	2.5	1.0	-4.7	1.6
O=C(NCCN1CCOCC1)c1cc(-c2ccc(F)cc2)nc2ccccc12	12.7	-4.7	9.7	-0.9	1.2
C/C(=N/NC(=O)c1sc(NS(=O)(=O)c2ccccc2)nc1C)c1sc(N)nc1C	38.2*	-0.3	6.4	4.0	1.1
COCCCn1c(=N)c(C(=O)NC2CCCCC2)cc2c(=O)n3ccccc3nc21	12.3	-13.1	+	2.3	-1.1
COc1ccc(S(=O)(=O)NNC(=O)C(=O)NNc2ccccn2)cc1	24.1	-2.0	-0.4	9.3	1.1
Cc1ccc(C)n1-c1ccc(C(=O)NCc2cccnc2)cc1	2.5	0.3	31.1*	3.5	-1.7
SMILES	GDH-TPI counter	Mtb bLac sens	FBA Mtb inh	Rv3671c protease	UGM FP inh
COC(=O)c1ccc(NC(=O)N(c2ccccc2)c2ccccc2)cc1	-3.4	-0.6	-4.7	10.6	-1.0
COc1cc(/C=N/Nc2ccc(C(=O)O)cc2)ccc1O	33.1*	-0.5	2.2	-7.8	1.1
Cc1cc(OCC(=O)Nc2ccccn2)c2c(C)c(C)c(=O)oc2c1	-6.3	1.3	10.8	2.2	2.5
CC(NC(=O)c1cc2c(=O)n3ccccc3nc2n(CC2CCCO2)c1=N)c1ccccc1 (stereo not drawn)	17.9	4.3	+	-11.6	1.8
OC[C@@H]1CN(Cc2ccc(-c3ccccc3)cc2)C[C@H](n2cnc3c(NCc4ccc(F)cc4)ncnc32)O1	1.8	·	-3.6	·	·
CCCc1cc(=O)oc2c3c(cc(OCC(=O)NCc4ccccn4)c12)OC(C)(C)CC3	17.6	-5.8	191.8*	2.7	-2.3
Cc1cc(=O)oc2c3c(cc(OCC(=O)Nc4ccc(CCO)cc4)c12)OC(C)(C)CC3	21.6	6.2	156.5*	-19.3	1.6
COc1ccc(/C=C/C(=O)Nc2cccc(N3CCOCC3)c2)cc1OC	22.0	9.8	-0.8	-3.9	-2.0
O=C(Nc1nc2cc3c(cc2s1)OCCO3)c1cccs1	37.7*	-0.9	3.8	-22.9	-0.2
O=C(N/N=C/C=C/c1ccco1)c1ccccc1Cl	27.4	1.5	0.4	5.0	-0.8

Assay outcomes (PubChem BioAssay)
